Shown are actives, neighbours in structure and some others; about 3.9% of the full set was active somewhere.
D1 agonist: agonists of human D1 dopamine receptor | AID 504660 | actives 1% (n = 360,000) | activation, % at 2 µM | P21728 | HEK293 T-REx D1 cells, calcium flux, agonist mode; in the data active = activation above about 30%
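Agonism was scored from calcium flux recorded over 180 s (1 read/s) after pintool compound addition, following a 10-cycle baseline. Cells were inducible force-coupled HEK293 TREx D1, plated overnight at 30 C and loaded with no-wash calcium dye.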
D1 potentiator: human D1 dopamine receptor positive modulation; HEK293 TREx D1 cells, calcium flux, dopamine EC20 potentiation; potentiation, % at 10 µM; actives 0.036% (n = 360,000); AID 504651; in the data active = potentiation above about 30%
Eya2 inh: Eya2 (human) phosphatase inhibition; O00167; recombinant Eya2, OMFP fluorescence dephosphorylation (OMFP is methylfluorescein phosphate); Potency, µM (titrated, usually from 76.9 µM), most hits filed as inhibitors; actives 0.006% (n = 330,000); AID 488837
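Eya2 protein (added as 0.2 uM solution) was preincubated with compound for 10 min at ambient temperature in 50 mM HEPES pH 7.5, 50 mM NaCl, 5 uM MgCl2, 0.05% BSA, 1 mM DTT. OMFP (added at 50 uM) then reacted 10 min; fluorescence read at 485/525 nm.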
D1 antag: blocks dopamine activation of the human D1 receptor | actives 3.2% (n = 360,000) | activity change, negative = inhibition, % at 10 µM | HEK293 TREx D1 cells, calcium flux, dopamine EC80; stronger effect = lower value | P21728; in the data active = activity change below about -30%
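Calcium flux readout: force-coupled, inducible Hek293 Trex D1 line, cells induced overnight at 30 C with tetracycline, dye-loaded 30–90 min at RT. Antagonism scored against EC80 dopamine challenge given 180 s after compound.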
GALK inhibitor: blocks human galactokinase activity; Potency, µM (highest dose often 57.5 µM), usual class: inhibitors; Purified GALK, Kinase-Glo residual ATP luminescence; actives 0.007% (n = 270,000)
Target sequence (P51570 whole entry, looked up): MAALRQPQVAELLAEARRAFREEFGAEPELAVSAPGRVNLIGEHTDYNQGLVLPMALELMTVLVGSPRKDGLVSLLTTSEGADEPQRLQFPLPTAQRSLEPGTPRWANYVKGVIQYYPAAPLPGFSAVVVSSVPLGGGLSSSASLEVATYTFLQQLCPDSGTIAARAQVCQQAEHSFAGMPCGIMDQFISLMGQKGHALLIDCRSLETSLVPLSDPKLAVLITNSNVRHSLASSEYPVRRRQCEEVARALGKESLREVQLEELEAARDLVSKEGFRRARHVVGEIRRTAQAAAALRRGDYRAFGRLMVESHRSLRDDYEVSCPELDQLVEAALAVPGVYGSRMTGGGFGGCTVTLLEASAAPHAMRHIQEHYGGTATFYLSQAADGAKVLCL
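Quantitative HTS: GALK 5 nM, ATP 35 uM, galactose 100 uM, 1 h room temperature, then luciferase-based ATP detection.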
USP2a block: USP2a (human) protease inhibition. O75604. USP2 core, Ub-CHOP2 coupled fluorogenic reporter, 485/531. actives 0.01% (n = 330,000). AID 463254. Potency, µM (doses to about 38.3 µM), actives largely listed as inhibitors
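Cell-free coupled assay: 10nM USP2 core preincubated 30min RT with compound in Tris-HCl pH 8.0/CaCl2/CHAPS buffer, then 25nM Ub-CHOP2 and 25nM reporter substrate; fluorescence (Ex 485/Em 531) read after 60min RT, normalized to NEM inhibition, concentration-response curves fitted.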
Of the large screens only hits and unclear results are named; the others gave an inactive call; ! = repeats disagree. Unless noted, calls follow the shape of the dose curve; as a rule, active = well fitted inhibition curve with a large enough effect; inconclusive = small, poorly fitted or top-dose-only effect, or effect the other way; inactive = flat fitted curve, though single readings scatter.

CC1(C)Oc2ccc(C(=O)NN)cc2NC1=O	D1 antag -38
CCN(CC)c1ccc(/C=C(\C#N)C(=O)NCc2ccco2)cc1	D1 agonist 47.9
OC(COCC1COc2ccccc2O1)CN1CCc2ccccc2C1 (configuration not stated)	D1 agonist 33
COc1ccc(C(C)NC(=O)C2CCCO2)cc1OC (configuration not stated)	none
CN1C[C@H](C(=O)N[C@]2(C)O[C@@]3(O)[C@@H]4CCCN4C(=O)[C@H](Cc4ccccc4)N3C2=O)C[C@@H]2c3cccc4[nH]cc(c34)C[C@H]21	none (no result: D1 agonist, D1 potentiator, D1 antag, GALK inhibitor, USP2a block)
Cc1cccc(-n2c3nc(=O)n(C)c(=O)c-3cc3c(C)nn(-c4ccccc4)c32)c1C	none (no result: Eya2 inh, GALK inhibitor, USP2a block)
CCC(=O)N1c2ccccc2CC1C(=O)NCCCN1CCN(c2ccccc2)CC1 (configuration not stated)	none (no result: Eya2 inh, GALK inhibitor, USP2a block)
CCOc1ccccc1N(CC)C(=O)Cn1ncc2c1-c1ccccc1OC2	none (no result: Eya2 inh, GALK inhibitor, USP2a block)
O=C(CNS(=O)(=O)c1ccc(Br)s1)N1CCN(c2ccc(F)cc2)CC1	D1 antag -51!
O=C(Nc1ccc(N2CCCCC2)c(Cl)c1)c1ccc(N2CCOCC2)c([N+](=O)[O-])c1	D1 antag -48
Cc1oc(-c2cccc(Cl)c2)nc1CSCC(=O)NCc1ccccc1Cl	none (no result: Eya2 inh, GALK inhibitor, USP2a block)
Cc1ccc(NC(=O)c2cc3ccccn3n2)cc1F	none (no result: Eya2 inh, GALK inhibitor, USP2a block)
N=c1n(CCN2CCCCC2)c2ccccc2n1CC(O)COc1ccc(Cl)cc1Cl (configuration not stated)	D1 agonist 194.9 (no result: Eya2 inh, GALK inhibitor, USP2a block)
CCOc1ccccc1CN1CCCC(CNS(=O)(=O)c2ccc(OC)cc2)C1 (configuration not stated)	none
O=C(N/N=C/c1sc(=O)[nH]c1-[n+]1ccccc1)c1ccccc1[O-]	none
CCN1C(=S)N[C@@H](CCc2ccccc2)C(C(=O)OC)=C1C	D1 antag -30.7! (no result: GALK inhibitor)
CCOc1ccc(-c2nnc3ccc(SCC(=O)N4CCCCC4)nn23)cc1	none
O=C(CSc1nc(C2CCCCC2)nc2ccccc12)NCc1ccc2c(c1)OCO2	D1 antag -46.2
Cc1ccc(-c2cc(-c3ccccc3)c(C#N)c(SCC(O)CS(=O)(=O)Cc3ccccc3)n2)cc1 (configuration not stated)	D1 antag -39 (no result: Eya2 inh, GALK inhibitor, USP2a block)
Cc1cccc(NC(=O)C2CCC(CNS(=O)(=O)c3ccc(Br)s3)CC2)c1 (configuration not stated)	none (no result: Eya2 inh, GALK inhibitor, USP2a block)
CC(C)(C)NS(=O)(=O)c1ccc(N2C(=O)c3ccccc3C2=O)cc1	none
Cc1ccc(OCC(=O)Nc2cccc(S(=O)(=O)NC3=NCCCCC3)c2)cc1C	none
N#Cc1nc(-c2ccc(OCc3ccccc3)cc2)oc1N1CCC(C(N)=O)CC1	D1 antag -36
COC(=O)c1ccc(NC(=O)CC2C(=O)N(c3ccccc3)C(=O)N2Cc2ccc(F)cc2)cc1 (configuration not stated)	none (no result: Eya2 inh, GALK inhibitor, USP2a block)
CCc1ccc(NC(=O)CC2C(=O)N(c3cccc(OC)c3)C(=O)N2Cc2ccco2)cc1 (configuration not stated)	none (no result: Eya2 inh, GALK inhibitor, USP2a block)
N#C/C(=C\c1cn(Cc2ccc(F)cc2)c2ccccc12)C(=O)NCc1ccco1	D1 antag -35.8
COc1ccc(C2CCCN2C(=S)Nc2ccc(C)cc2C)cc1OC (configuration not stated)	D1 antag -38
CCOC(=O)C1CCN(c2c(C(=O)c3ccc(OC)cc3)cnc3ccccc23)CC1	none (no result: Eya2 inh, GALK inhibitor, USP2a block)
CCOC(=O)c1cccc(NS(=O)(=O)c2cc(Br)cc3c2N(C(=O)C2CC2)CC3)c1	none (no result: Eya2 inh, GALK inhibitor, USP2a block)
CCS(=O)(=O)NCCc1csc(-c2cccnc2)n1	D1 antag -36
COc1ccc(CC(=O)Oc2ccc(C)cc2Br)cc1OC	D1 antag -32
Cc1nc2cccnc2n1C1CCN(S(=O)(=O)N(C)C)CC1	D1 antag -37 (no result: Eya2 inh, GALK inhibitor, USP2a block)
COc1ccc(S(=O)(=O)NCc2cccnc2)cc1Br	D1 antag -32
CCOC(=O)C1CCN(c2ccc(C(N)=O)cc2[N+](=O)[O-])CC1	D1 antag -33
CCOC(=O)C(C)On1c(-c2ccccc2)nc2ccc([N+](=O)[O-])cc21 (configuration not stated)	none
O=C(CCc1ccccc1)N1CCc2c([nH]c3ccccc23)C1c1ccc(F)cc1 (configuration not stated)	none (no result: Eya2 inh, GALK inhibitor, USP2a block)
Nc1cnccc1C(=O)O	D1 agonist 32
CC(=O)N(C1=C(Cl)C(=O)c2ccccc2C1=O)C1CCCCC1	D1 antag -35
Cc1ccc2nc(-c3ccc(Cl)cc3)cc(C(=O)OCC(=O)c3ccccc3)c2c1	none (no result: Eya2 inh, GALK inhibitor, USP2a block)
COc1cc(C)c(C(=O)Oc2cc(C)c(C(=O)O)c(O)c2C)c(OC)c1C	D1 antag -66
CN(C)c1ccc(/C=C2\N=C(c3ccc(Cl)c([N+](=O)[O-])c3)NC2=O)cc1	D1 agonist 35
CCOc1ccc(N2C(=O)C3=C(C(c4ccc(Cl)cc4)=NCCN3)C2c2cccnc2)cc1 (configuration not stated)	D1 antag -47
Cc1cc(Nc2cc(F)ccc2C)nc(-n2nc(C)cc2C)n1	none (no result: Eya2 inh, GALK inhibitor, USP2a block)
Cc1nn(-c2ccccn2)c(C)c1Oc1ccccc1O	none
COc1ccc(C2CC(=O)Nc3c2c(=O)[nH]c2nc4ccccc4n32)cc1OC (configuration not stated)	none (no result: Eya2 inh, GALK inhibitor, USP2a block)
COc1ccc(F)c(CN(C)CC2CCCN(CCc3ccc(F)cc3)C2)c1 (configuration not stated)	D1 antag -58
O=C(CCN1CCCCCC1)c1ccccc1	none
Cc1nc(-n2nc(C)c(Cc3ccccc3Cl)c2C)sc1C(=O)N1CCC(C)CC1	none (no result: Eya2 inh, GALK inhibitor, USP2a block)
Cc1ccc(-c2nnn(CC(=O)NC3CC4CCC3C4)n2)cc1 (configuration not stated)	none
CC1CCCC(C)N1CC(O)COC1CCC(C(C)(C)C)CC1 (configuration not stated)	D1 agonist 31
Cc1sc(NC(=O)CSc2nnnn2C2CCCCC2)c(C#N)c1C	D1 antag -34
CCN(CC)c1ccc2cc(C#N)c(=O)oc2c1	D1 agonist 32
CCCOc1ccc(N2C(=O)CC(N3CCN(c4nc5ccccc5s4)CC3)C2=O)cc1 (configuration not stated)	D1 antag -31
CCC(=O)N1CCc2cc(Br)cc(S(=O)(=O)N3CCCC(C(=O)N(C)c4ccc(Br)cc4)C3)c21 (configuration not stated)	none (no result: Eya2 inh, GALK inhibitor, USP2a block)
Cc1cc(N2CCOCC2)n2ncc(-c3ccc(Cl)cc3)c2n1	D1 antag -33
COc1ccc(-c2noc(CN(C(C)C)S(=O)(=O)c3ccc(Br)cc3)n2)cc1	none (no result: Eya2 inh, GALK inhibitor, USP2a block)
CCC(CC)NCc1ccc2c(c1)c1ccccc1n2CC	D1 agonist 60

Screening data from PubChem.
